B2AR arrestin ag = ADRB2 beta-arrestin recruitment; Potency, µM (doses to about 46.1 µM), hits mostly activators; 44,000 tested, under 10 active; HTLA Tango cells, beta-arrestin recruitment, luciferase luminescence, 18 h; AID 1347077; P07550;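 further: potency means the concentration at half of the fitted maximal effect; 0% = DMSO and full agonism = EC100 isoproterenol or metaproterenol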
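Luminescence read-out: arrestin recruitment to recombinant beta2-AR releases tTA, inducing luciferase. Cells exposed 18 hr at 37 degrees C to up to 46 microM compound; %Activity from corrected signal, concentration-response curves classified by r2, magnitude and efficacy.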
GALC G270D act = enhancers of human galactocerebrosidase G270D mutant activity in cells. P54803. 145M-Twi-hGALC-G270D cells (Twitcher mouse brain line with human GALC G270D), HMU-beta-Gal fluorescence, 48 h. Potency, µM (highest dose often 57.5 µM), usual class: activators. 45,000 tested, 0.1% active. AID 1159614; further: potency means the concentration at half of the fitted maximal effect; 0% is about no effect; nearly all actives have a fitted effect of over 65% in size
Target sequence (P54803 whole entry G286D): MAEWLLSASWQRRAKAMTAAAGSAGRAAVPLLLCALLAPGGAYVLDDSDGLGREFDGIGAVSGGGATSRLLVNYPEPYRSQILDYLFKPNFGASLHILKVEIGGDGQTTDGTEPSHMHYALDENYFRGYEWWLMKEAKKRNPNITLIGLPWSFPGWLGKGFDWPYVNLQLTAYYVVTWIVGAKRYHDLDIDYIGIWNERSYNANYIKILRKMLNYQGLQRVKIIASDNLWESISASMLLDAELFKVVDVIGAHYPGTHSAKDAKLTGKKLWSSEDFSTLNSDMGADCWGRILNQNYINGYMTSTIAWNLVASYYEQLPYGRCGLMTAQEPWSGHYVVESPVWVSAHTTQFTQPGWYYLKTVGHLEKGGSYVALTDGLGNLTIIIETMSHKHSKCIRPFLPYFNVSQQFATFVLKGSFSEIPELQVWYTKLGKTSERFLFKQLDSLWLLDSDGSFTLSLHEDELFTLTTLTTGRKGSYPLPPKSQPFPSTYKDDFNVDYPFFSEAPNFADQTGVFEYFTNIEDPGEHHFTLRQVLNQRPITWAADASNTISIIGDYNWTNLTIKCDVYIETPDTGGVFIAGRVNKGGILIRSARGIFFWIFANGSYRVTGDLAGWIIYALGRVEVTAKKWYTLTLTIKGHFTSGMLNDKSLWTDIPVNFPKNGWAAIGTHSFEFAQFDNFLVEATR
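Live 145M-Twi cells (Twitcher mouse brain-derived, GALC-null) stably expressing human GALC-G270D, with a wild-type GALC line, were compound-treated. Residual GALC activity was then read as fluorescence from 0.1 mM final HMU-β-gal at pH 5.2; higher signal means activation.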
PTAP-TSG101 blk = TSG101-PTAP interaction inhibition, HIV-1 budding | Fluorescence polarization, FITC-PTAP peptide/Tsg101, 20 min | Potency, µM (top dose mostly 115 µM), actives largely listed as inhibitors | 44,000 tested, under 10 active | AID 1347069; further: potency means the concentration at half of the fitted maximal effect; 0% is about no effect
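FITC-labeled PTAP peptide (50 nM final) binding to Tsg101 binding domain (10 uM final) read by fluorescence polarization after 20 min at r.t. in HEPES pH 7.5 buffer. Actives by CRC class, <25 µM.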
GPR32 ag = agonists of human resolvin D1 receptor DRV1 (GPR32); O75388; CHO-K1 GPR32 beta-arrestin PathHunter luminescence, 90 min; zero percent set by DMSO-only wells; activation, % at 76.9 µM; 48,000 tested, 2.5% active; AID 1346428;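 active means activation of at least 60% and not above a set upper limit, about 1 call in 100 departs from these limits; inconclusive means activation of 40% to 60%, or above that upper limit; inactive means activation under 40%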; further: 0% is about no effect
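Luminescent readout of beta-Gal complementation quantifies ligand-induced beta-arrestin association with GPR32 in CHO-K1 cells; 90 min compound incubation at 37 °C, detection 1 h at room temperature.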
GALK inhibitor = inhibitors of human galactokinase (GALK) | P51570 | Potency, µM (doses to about 57.5 µM), for the others: top-dose activity, negative = inhibition, most hits filed as inhibitors | AID 1347072 | recombinant GALK, Kinase-Glo ATP luminescence, 1 h | 44,000 tested, under 10 active;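 further: plate controls were full GALK reaction for no effect and reaction lacking GALK for full effect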
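Reactions with and without enzyme served as controls. GALK at 5 nM phosphorylates 100 uM galactose using 35 uM ATP (HEPES pH 8.0, Mg2+) for 1 h at RT, with luminescence read 10 min after adding Kinase-Glo Plus.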
* hit, by the source's call. An excerpt weighted towards active compounds, which were near 2.6% of everything screened. Unless noted, the call rests on the fitted dose curve; in most records, active means well fitted curve in the direction sought with a large enough effect; inconclusive means small, poorly fitted or top-dose-only effect, or another doubt; inactive means no such curve, though single readings can be large; an effect the other way counts as inactive or inconclusive.

Screening O=C1Cc2cc(Cl)ccc2N1 returned GALC G270D act inactive and GPR32 ag -44.
For C[C@H]1C[C@H](O)c2ccsc2S1(=O)=O the results were GALC G270D act inactive and GPR32 ag -8.
O=C(Nc1cccc(OCc2cc(=O)n3c4c(sc3n2)CCCC4)c1)c1ccc(F)cc1 was read as B2AR arrestin ag inactive, GALC G270D act inactive, PTAP-TSG101 blk inactive, GPR32 ag 22 and GALK inhibitor 2%.
COc1cccc(CNC(=O)Cn2c(SCC(=O)Nc3ccc(C)c(C)c3)nc3ccccc32)c1 was read as B2AR arrestin ag inactive, GALC G270D act inactive, PTAP-TSG101 blk inactive, GPR32 ag 113* and GALK inhibitor -1%.
`COc1ccc(-c2nc(C)c(CCNC(=O)c3ccccc3Br)s2)cc1OC` gave B2AR arrestin ag inactive, GALC G270D act inactive, PTAP-TSG101 blk inactive, GPR32 ag -13 and GALK inhibitor -1%.
`O=C(CCOCCOCCOCCOCCC(=O)Nc1c(I)cc(I)c(C(=O)O)c1I)Nc1c(I)cc(I)c(C(=O)O)c1I` gave GALC G270D act inactive and GPR32 ag -15.
Cc1ccc(Nc2nc(C(N)=O)c(NC(=O)c3ccccc3Br)s2)cc1 was read as B2AR arrestin ag inactive, GALC G270D act inactive, PTAP-TSG101 blk inactive, GPR32 ag 61* and GALK inhibitor -1%.
CC(C)(C)C(=O)Nc1ccc(Cl)c(-c2nc3ccccc3[nH]2)c1 was read as B2AR arrestin ag inactive, GALC G270D act inactive, PTAP-TSG101 blk inactive, GPR32 ag 88* and GALK inhibitor 0%.
For CC1CC(=O)NN=C1c1ccc(NCC(C)(C)NCC(O)COc2cc(Cl)ccc2C#N)cc1 (stereo unspecified) the results were GALC G270D act inactive and GPR32 ag 43.
Screening COc1ccc(CNC(=O)C2CCCN(c3nnc(C)c4c(C)n(-c5ccc(C)cc5)nc34)C2)cc1 (stereo unspecified) returned B2AR arrestin ag inactive, GALC G270D act inactive, PTAP-TSG101 blk inactive, GPR32 ag -1 and GALK inhibitor 3%.
Screening CCOC(=O)c1c(C)[nH]c(C)c1S(=O)(=O)N1CCN(c2ccc(Cl)cc2)CC1 returned B2AR arrestin ag inactive, GALC G270D act inactive, PTAP-TSG101 blk inactive, GPR32 ag 68* and GALK inhibitor -4%.
Screening COc1ccc(CC(=O)NCCc2sc(-c3cccc(F)c3)nc2C)cc1 returned B2AR arrestin ag inactive, GALC G270D act inactive, PTAP-TSG101 blk inactive, GPR32 ag 98* and GALK inhibitor 0%.
For CCc1ccc(N=C2NC(=O)CC(C(=O)Nc3ccc(OC)cc3)S2)cc1 (stereo unspecified) the results were B2AR arrestin ag inactive, GALC G270D act inactive, PTAP-TSG101 blk inactive, GPR32 ag 92* and GALK inhibitor 3%.
CCOc1ccc(C2CC(=O)n3nc(-c4ccc(C)cc4)nc3S2)cc1OC (stereo unspecified) was read as B2AR arrestin ag inactive, GALC G270D act inactive, PTAP-TSG101 blk inactive, GPR32 ag 74* and GALK inhibitor 2%.
Cc1cccc(OCC(O)CNC(C)(C)C)c1C (stereo unspecified) was read as GALC G270D act inactive and GPR32 ag -3.
For O=C(Nc1ccc(Br)cc1)C1CCCN(S(=O)(=O)c2ccc(Br)s2)C1 (stereo unspecified) the results were B2AR arrestin ag inactive, GALC G270D act inactive, PTAP-TSG101 blk inactive, GPR32 ag 82* and GALK inhibitor 1%.
For Cc1ccc(Cl)cc1N1CCN(C(=O)CCNS(=O)(=O)c2ccc3c(c2)CCN3C(=O)C2CC2)CC1 the results were B2AR arrestin ag inactive, GALC G270D act inactive, PTAP-TSG101 blk inactive, GPR32 ag 41 and GALK inhibitor 1%.
For Cc1cccc(CSc2cn(CC(=O)N3CCCCC3)c3ccccc23)c1 the results were B2AR arrestin ag inactive, GALC G270D act inactive, PTAP-TSG101 blk inactive, GPR32 ag -25 and GALK inhibitor 1%.
For Cc1ccc(NC(=O)CSc2n[nH]c(-c3ccc(F)cc3)n2)cc1F the results were B2AR arrestin ag inactive, GALC G270D act inactive, PTAP-TSG101 blk inactive, GPR32 ag 67* and GALK inhibitor 0%.
CCc1ccc(S(=O)(=O)Nc2ccc3oc(C)c(C(=O)OCCOC)c3c2)cc1 was read as B2AR arrestin ag inactive, PTAP-TSG101 blk inactive, GPR32 ag 64* and GALK inhibitor inconclusive.
Clc1cccc(-c2noc3ncnc(NC4CCCCC4)c23)c1 was read as B2AR arrestin ag inactive, GALC G270D act inactive, PTAP-TSG101 blk inactive, GPR32 ag 91* and GALK inhibitor -2%.
For Cc1ccc2nc(-c3ccc(NC(=O)c4ccc(S(C)(=O)=O)cc4)cc3)sc2c1 the results were B2AR arrestin ag inactive, GALC G270D act inactive, PTAP-TSG101 blk inactive, GPR32 ag 0 and GALK inhibitor 1%.
For Cc1cccc(C)c1Nc1nc2ccccc2nc1NS(=O)(=O)c1ccccc1 the results were B2AR arrestin ag inactive, GALC G270D act inactive, PTAP-TSG101 blk inactive, GPR32 ag 47 and GALK inhibitor 0%.
Cc1ccc(NC(=O)c2nnn(Cc3cccc(C(F)(F)F)c3)c2N)c(C)c1 was read as B2AR arrestin ag inactive, GALC G270D act inactive, PTAP-TSG101 blk inactive, GPR32 ag 93* and GALK inhibitor -3%.
`CCC1Oc2ccc(C)cc2N(CC(=O)NCc2ccc(OC)cc2)C1=O` (stereo unspecified) gave B2AR arrestin ag inactive, GALC G270D act inactive, PTAP-TSG101 blk inactive, GPR32 ag 64* and GALK inhibitor -1%.
`COc1ccc(CNC(=O)CCc2c(C)c3cc4c(C)coc4cc3oc2=O)cc1` gave B2AR arrestin ag inactive, PTAP-TSG101 blk inactive, GPR32 ag 68* and GALK inhibitor 7%.
CCc1ccc(C2=C(C)C(N3CCC(C(=O)Nc4ccc(F)cc4)CC3)=NS2(=O)=O)cc1 was read as B2AR arrestin ag inactive, GALC G270D act inactive, PTAP-TSG101 blk inactive, GPR32 ag 74* and GALK inhibitor 2%.
COc1ccc(Nc2nc3ccccc3nc2NS(=O)(=O)c2ccc(Cl)cc2)cc1OC was read as B2AR arrestin ag inactive, GALC G270D act inactive, PTAP-TSG101 blk inactive, GPR32 ag 118* and GALK inhibitor 0%.

Source: PubChem
